This is an account of results in PubChem BioAssay (NCATS).

Results filed as inconclusive are left out. Calls of active or inactive are those of the source. Unless noted, the call rests on the fitted dose curve; in most records, active means well fitted inhibition curve with a large enough effect; inconclusive means small, poorly fitted or top-dose-only effect; inactive means no such curve, though single readings can be large or run the other way.

A short description of assay [1]: qHTS profiling of the MIPE4 collection as inhibitors of Plasmodium falciparum (HB3) proliferation (AID 743347; call rule not given here;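 further: plate controls were DMSO vehicle wells for no effect and artemisinin wells for full effect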). Particulars: P. falciparum HB3 in erythrocytes, SYBR Green DNA, 72 h; at 28.5 µM (top of the series) unless noted. The method, boiled down:
(§1)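 Parasite DNA was quantified by SYBR Green I fluorescence (ex 485, em 535 nm) after overnight lysis in saponin/Triton buffer at room temperature. Cultures at 0.3% parasitemia and 2.5% hematocrit were first exposed to compound for 72 h at 37 C; signals were normalised to artemisinin (0.29 uM) and vehicle wells.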
A general note: qHTS replaces the single test concentration by a dilution series.

Assay [2] in a line: High-throughput drug toxicity screening in the BPDCN cell line Gen2.2 (AID 1224824; call rule not given here;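 further: cells exposed to compounds for 48 h before reading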). The following applies: Gen2.2 BPDCN cells; at 45.8 µM (top of the series) unless noted. The method, boiled down:
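Gen2.2 cells (500/well) in phenol red-free RPMI with 10% FBS were exposed to compounds for 48 h at 37 °C, 5% CO2. Viability was read by CellTiter-Glo luminescence and normalized to DMSO (100%) and 9.2 uM bortezomib (0%).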

A short description of assay [3]: High-throughput drug toxicity screening in the BPDCN cell line Cal-1 (AID 1224825; call rule not given here). The following applies: Cal-1 BPDCN cell viability, qHTS; at 45.8 µM (top of the series) unless noted. The method, boiled down:
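Viability of the BPDCN line Cal-1 is measured as ATP-based luminescence (CellTiter-Glo) following 48 h incubation with compounds. Percent activity uses DMSO-treated wells as 100% and 9.2 uM bortezomib as 0%.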

The nature of assay [4]: qHTS assay for measurement of the activity of small molecule inhibitors on Zika virus induced Caspase-3 activity in human iPSC derived neural progenitor cells (hNPCs) (AID 1224857). Further: % of control where 0% means no effect; nearly all actives have a fitted effect of over 65% in size. The method, boiled down:
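Human iPSC-derived neural progenitor cells pretreated 1 hr with compounds, then infected with Zika virus (2 FFU/cell) for 6 hours at 37 C. Caspase-3/7 measured by Caspase-Glo luminescence; % inhibition calculated from induction scaled to uninfected (0%) and infected (100%) wells.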

Assay [5] can be described thus: qHTS assay for measurement of the activity of small molecule inhibitors on Zika virus induced Caspase-3 activity in human astrocytoma cells (AID 1224859).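 Further: plate controls were ZIKV-infected untreated cells for no effect and uninfected cells for full effect.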 The method, boiled down:
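SNB-19 astrocytoma cells, 250/well, pretreated 1 h with compounds, then Zika virus at 2 FFU/cell for 6 h at 37 C; Caspase-Glo 3/7 luminescence after 30 min; percent inhibition normalised to uninfected and infected controls.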

Assay [6] can be described thus: qHTS Screen of the MIPE 4.0 Collection Against Ewings Sarcoma (RDES) (AID 1259252). Further: nearly all actives have a fitted effect of over 35% in size. Further: potency means the concentration at half of the fitted maximal effect. The method in brief:
(§2)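 Measured: ATP luminescence (CellTiter-Glo) 10 min after reagent addition, following 48 h drug treatment. Relative luciferase units converted to percent activity, with no-cell wells as full and DMSO wells as zero inhibition.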

Assay [7] in a line: qHTS Screen of the MIPE 4.0 Collection Against Ewings Sarcoma (TC71) (AID 1259253). Further: nearly all actives have a fitted effect of over 40% in size. Further: potency means the concentration at half of the fitted maximal effect. The method in brief: as §2
Assay [8] in a line: qHTS Screen of the MIPE 4.0 Collection Against Ewings Sarcoma (EW8) (AID 1259255). Further: nearly all actives have a fitted effect of over 35% in size. Further: potency means the concentration at half of the fitted maximal effect.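 On viability: 100% = DMSO-treated cells and 0% = medium-only wells without cells.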 The method in brief:
as §2

A short description of assay [9]: qHTS profiling of the MIPE4 collection as inhibitors of Plasmodium falciparum (DD2) proliferation (AID 743345; call rule not given here). The following applies: P. falciparum Dd2 in erythrocytes, SYBR Green DNA, 72 h; at 28.5 µM (top of the series) unless noted. The method, boiled down:
as §1

Assay [10] in a line: qHTS profiling of the MIPE4 collection as inhibitors of Plasmodium falciparum (DD2) proliferation (Rep 2) (AID 743346; call rule not given here). The following applies: P. falciparum Dd2 in erythrocytes, SYBR Green DNA, 72 h; at 28.5 µM (top of the series) unless noted. The method, boiled down:
as §1

With `NC(=O)c1cccc(-c2cccc(OC(=O)NC3CCCCC3)c2)c1`, the growth, % of control in assay [1] stood at 94.2%. Also, the cell viability, % of control (lower = more cytotoxic) in [2] is 128%. Further, the viability (% of control) in [3] came out at 91.7%. Further, the Potency result in [4], in [5], in assay [6], in assay [7] and in assay [8] was “inactive” in each case.
`C#C[C@]1(O)CC[C@@H]2[C@@H]3CCc4cc(O)ccc4[C@H]3CC[C@@]21C` showed a parasite growth remaining, % of DMSO control (lower = more inhibition) in [9] of 90.7%. The parasite growth, % of control (lower = inhibition) in assay [10] was found to be 54.7%. Moreover, in assay [1], the growth, % of control was determined as 89.8%. Further, in [2], the cell viability, % of control (lower = more cytotoxic) was determined as 67.3%. The viability (% of control) in assay [3] turned out to be 11.2%. Besides, the Potency entry in [4] and in [5] was “inactive” each time. For the same compound, the results for the Potency in assay [6], in [7] and in [8] were 18700 nM (active), 16600 nM (active) and 20900 nM (active), respectively.
In [9], `CC[C@]12C=CCN3CC[C@@]4(c5cc([C@@]6(C(=O)OC)C[C@H]7C[C@@H](C(C)(F)F)CN(Cc8c6[nH]c6ccccc86)C7)c(OC)cc5N(C)[C@H]4[C@@](O)(C(=O)OC)[C@H]1OC(C)=O)[C@@H]32` showed a parasite growth remaining, % of DMSO control (lower = more inhibition) of 12.3%. For the same compound, in [10], the parasite growth, % of control (lower = inhibition) came to 24.8%. Moreover, the growth, % of control in assay [1] turned out to be 16.3%. Also, the cell viability, % of control (lower = more cytotoxic) in assay [2] amounted to 8.97%. In addition, in assay [3], the viability (% of control) was determined as 9.46%. In addition, the Potency result in assay [4] and in assay [5] was “inactive” throughout. The results for the Potency in [6], in assay [7] and in assay [8] were 10.5 nM (active), 18.7 nM (active) and 5.3 nM (active), respectively.
Turning to `O=C(O)C(=O)Nc1cccc(C2=NN=N[N]2)c1`, the cell viability, % of control (lower = more cytotoxic) in [2] came to 222%. Moreover, the viability (% of control) in assay [3] is 113%. The Potency result in [4], in assay [5], in assay [7] and in assay [8] was “inactive” each time.
In assay [9], `CS[C@H]1SC[C@@H]2C(=O)N(C)[C@H](C(C)C)C(=O)OC[C@H](NC(=O)c3cnc4ccccc4n3)C(=O)N[C@H](C)C(=O)N(C)[C@@H]1C(=O)N(C)[C@H](C(C)C)C(=O)OC[C@H](NC(=O)c1cnc3ccccc3n1)C(=O)N[C@H](C)C(=O)N2C` showed a parasite growth remaining, % of DMSO control (lower = more inhibition) of 5.94%. In addition, the parasite growth, % of control (lower = inhibition) in assay [10] was found to be 7.64%. For the same compound, the growth, % of control in assay [1] turned out to be 10.7%. For the same compound, in assay [2], the cell viability, % of control (lower = more cytotoxic) is 3.67%. Also, in assay [3], the viability (% of control) is 5.19%. Moreover, the Potency result in assay [4] and in assay [5] was “inactive” in each case. Moreover, the results for the Potency in assay [7] and in assay [8] were 2.6 nM (active) and 1.9 nM (active), respectively.
As for `COC(=O)[C@H](CCCN=C(N)N)NS(=O)(=O)c1ccc(C)cc1`, the cell viability, % of control (lower = more cytotoxic) in assay [2] was found to be 94.4%. For the same compound, the viability (% of control) in assay [3] worked out at 104%. Moreover, the Potency result in assay [4], in assay [5], in assay [7] and in assay [8] was “inactive” in each case.
In the case of `Cc1cc(Nc2ncc3c(n2)N(C)C(=O)N(c2cc(NC(=O)c4cccc(C(F)(F)F)c4)ccc2C)C3)n(C)n1`, the parasite growth remaining, % of DMSO control (lower = more inhibition) in [9] amounted to 15.8%. The parasite growth, % of control (lower = inhibition) in assay [10] is 15.8%. Besides, in [1], the growth, % of control was 10.8%. Also, the cell viability, % of control (lower = more cytotoxic) in assay [2] was found to be 11.1%. Moreover, the viability (% of control) in assay [3] came out at 7.39%. Moreover, the Potency result in assay [4] and in assay [5] was “inactive” each time. The Potency in assay [7] is 372 nM (active); in assay [8], 833 nM (active).
As to `OC[C@@H](O)[C@@H](O)[C@H](O)[C@@H](O)CO`, the parasite growth remaining, % of DMSO control (lower = more inhibition) in assay [9] turned out to be 91.5%. Moreover, the parasite growth, % of control (lower = inhibition) in assay [10] is 92%. Besides, in [2], the cell viability, % of control (lower = more cytotoxic) came out at 201%. Also, the viability (% of control) in [3] stood at 126%. Besides, the Potency result in assay [4], in assay [5], in [7] and in assay [8] was “inactive” in each case.
`Nc1cccc2c1C(=O)N(C1CCC(=O)NC1=O)C2=O` (stereo not given) displayed a parasite growth remaining, % of DMSO control (lower = more inhibition) in assay [9] of 95.1%. Also, the parasite growth, % of control (lower = inhibition) in [10] was 113%. The cell viability, % of control (lower = more cytotoxic) in [2] was found to be 52.1%. Besides, in assay [3], the viability (% of control) stood at 88.7%. Also, the Potency entry in assay [4], in [5], in [7] and in [8] was “inactive” each time.
For `C[C@@H]1C(=O)O[C@H]2CC34[C@H]5C[C@@H](C(C)(C)C)C36[C@H](OC(=O)[C@@H]6O)O[C@@]4(C(=O)O5)[C@]21O` (stereo not given in full), the parasite growth remaining, % of DMSO control (lower = more inhibition) in assay [9] was 97.7%. Moreover, the cell viability, % of control (lower = more cytotoxic) in assay [2] came to 129%. For the same compound, the viability (% of control) in assay [3] was 69%. Further, the Potency result in assay [4], in assay [5], in [7] and in [8] was “inactive” each time.
Compound `COc1ccc([C@@H]2CNC(=O)C2)cc1OC1CCCC1` came in with a parasite growth remaining, % of DMSO control (lower = more inhibition) in assay [9] of 96.4%. Also, in assay [10], the parasite growth, % of control (lower = inhibition) came to 67%. The compound further displayed a growth, % of control in assay [1] of 102%. Further, the cell viability, % of control (lower = more cytotoxic) in [2] was 107%. Further, the viability (% of control) in assay [3] turned out to be 108%. The Potency result in assay [4] and in assay [5] was “inactive” each time. Moreover, the values for the Potency in assay [7] and in assay [8] were 2350 nM (active) and 9350 nM (active), respectively.
